Screening results (PubChem BioAssay)
Most compounds without a hit are left out; they make up all but 4.6% or so of the library.
D1 potentiator = human D1 dopamine receptor positive modulation; P21728; AID 504651; 360,000 tested, 0.036% active; potentiation, % at 10 µM; HEK293 TREx D1 cells, calcium flux, dopamine EC20 potentiation; in the data active = potentiation above about 30%
Target sequence (P21728 whole entry, looked up): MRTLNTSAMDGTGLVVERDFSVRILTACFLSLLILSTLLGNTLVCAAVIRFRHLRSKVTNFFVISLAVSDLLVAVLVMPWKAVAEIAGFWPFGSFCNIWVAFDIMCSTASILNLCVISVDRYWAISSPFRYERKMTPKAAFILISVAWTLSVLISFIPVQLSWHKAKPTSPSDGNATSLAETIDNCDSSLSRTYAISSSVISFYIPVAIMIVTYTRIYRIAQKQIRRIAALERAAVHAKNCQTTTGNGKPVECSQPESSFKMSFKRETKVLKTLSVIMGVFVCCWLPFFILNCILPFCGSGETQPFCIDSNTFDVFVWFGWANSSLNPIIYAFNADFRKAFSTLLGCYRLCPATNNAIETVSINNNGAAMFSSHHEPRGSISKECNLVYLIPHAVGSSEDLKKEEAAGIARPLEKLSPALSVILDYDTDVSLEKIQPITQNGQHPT
TRHR enhancer = allosterically enhances the human TRH receptor; TRHR cells, fluo-8 calcium fluorescence, EC20 TRH enhancement; 360,000 tested, 0.66% active; enhancement, % at 2 µM; AID 493056; in the data active = enhancement above about 30%
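Enhancer read-out: after compound pinning and an initial kinetic agonist-mode read, an EC20 of TRH (10 nM final) was injected and fluo-8 calcium signal (Ex 480/Em 530) followed at 1 s/cycle for 100 cycles in TRHR-expressing cells.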
TRHR ag = TRH receptor (human) agonism; TRHR cells, calcium flux fluo-8, FDSS agonist mode; activation, % at 2 µM; 360,000 tested, 0.18% active; AID 493084
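TRHR-expressing cells loaded with fluo-8 calcium dye; 23 nL library compound pin-transferred, kinetic FDSS fluorescence (Ex 480/Em 530) recorded about 180 s for agonist-induced calcium release, before a 10 nM TRH EC20 addition for potentiator mode.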
D1 ag = activates the human D1 dopamine receptor. P21728. HEK293 T-REx D1 cells, calcium flux, agonist mode. activation, % at 2 µM. 360,000 tested, 1% active. AID 504660
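Agonism was scored from calcium flux recorded over 180 s (1 read/s) after pintool compound addition, following a 10-cycle baseline. Cells were inducible force-coupled HEK293 TREx D1, plated overnight at 30 C and loaded with no-wash calcium dye.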
D1 antagonist = blocks dopamine activation of the human D1 receptor. 360,000 tested, 3.2% active. HEK293 TREx D1 cells, calcium flux, dopamine EC80; hits give low values. activity change, negative = inhibition, % at 10 µM. P21728. AID 504652; in the data active = activity change below about -30%
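Allosteric or orthosteric antagonism assessed as attenuation of the calcium response to EC80 dopamine, added 180 s after compound, in induced HEK293 Trex D1 cells loaded with no-wash calcium dye.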
Large screens that a line does not name were inactive; ! = a repeat was not active. Rule as the data show it, unless noted: active = activation above about 30%; inactive = the rest.

Cc1cccc(N2CCN(C(=O)C3CCCN(S(=O)(=O)c4cccc5nsnc45)C3)CC2)c1C (stereo not given)	none
CCOc1ccc(CCNC(=O)c2nc(-c3cccc(F)c3)n3c2CCCCC3)cc1OCC	none
Cc1ccccc1OCC(=O)Nc1sc2c(c1C(=O)OC(C)C)CCCC2	D1 ag 45
O=c1ccc2cc(S(=O)(=O)N3CCCC3)ccc2[nH]1	none
Cc1ccc(NC(=O)c2nc(S(=O)(=O)Cc3ccc(F)cc3)ncc2Cl)cc1C	D1 antagonist -37.1
CCN(CC)CCNC(=O)c1ccc(NC(=O)Cc2ccccc2F)cc1	none
Cc1ccc2c(c1)-c1c(c(C(=O)NCCc3ccccc3)nn1C)CS2	none
COc1ccc(NC(=O)c2cccc(NC(=O)c3ccccc3)c2)cc1	none
CC12CCC(C(=O)N(c3ccccc3Cl)C1=O)C2(C)C (stereo not given)	TRHR enhancer 33.9
C=C(C)Cn1c(SCC(=O)Nc2cc(C)ccc2C)nc2sc3c(c2c1=O)CCCC3	none
COc1cc(OC)c2c(C)c(CC(=O)NCc3ccccc3OC)c(=O)oc2c1	none
CCc1ccc(C(=O)C(C)OC(=O)Cc2n[nH]c(=O)c3ccccc23)cc1 (stereo not given)	D1 potentiator 30.6
Cn1c(Cc2ccc3c(c2)OCO3)nnc1SCC(=O)NC1CCCC1	D1 antagonist -33
COC(=O)c1sc(-c2ccc(Cl)cc2)cc1NC(=O)CSCC(=O)O	none
CC(=O)N1CCc2c(sc3c2c(=O)n(-c2ccccc2Cl)c(=O)n3C)C1	none
CCOc1ccc(CCNC(=O)COC(=O)c2c(C)nn(-c3ccccc3)c2C)cc1OCC	none
Cc1ccccc1-n1nnnc1SCC(=O)Nc1ccc(N2CCN(C)CC2)cc1	D1 antagonist -77
Cc1ccc(-c2noc(-c3ccccc3NC(=O)C3CC(=O)N(c4ccc(C)cc4)C3)n2)cc1 (stereo not given)	none
CSc1ccc(/C=C/c2nc3ccccc3n2S(=O)(=O)c2ccc(Br)cc2)cc1	D1 antagonist -30
COc1ccc2cc(CN(C(=O)Nc3ccccc3OC)C3CCCC3)c(=O)[nH]c2c1	D1 antagonist -33
C=CCOC(=O)C(C#N)c1nc2ccccc2nc1N1CCN(Cc2ccc3c(c2)OCO3)CC1 (stereo not given)	D1 antagonist -32.4
COC(=O)c1ccc(COC(=O)CCc2nc(-c3ccccc3)c(-c3ccccc3)o2)cc1	D1 ag 30
COc1cc(C(=O)Nc2ccc3c(c2)C(=O)c2ccccc2C3=O)cc(OC)c1OC	D1 antagonist -50
Cc1c(C(=O)NCC2COc3ccccc3O2)oc2ccc(S(=O)(=O)N3CCOCC3)cc12 (stereo not given)	none
Cc1ccc(Cn2c(SCC(=O)NCc3ccccc3Cl)nc3ccsc3c2=O)cc1	none
Cc1ccc(Cl)cc1-n1ncc2c(Nc3ccc4c(c3)OCCO4)ncnc21	none
CC(C)c1ccc(S(=O)(=O)N2CCN(C(=O)c3ccncc3)CC2)cc1	D1 antagonist -31 (no result: D1 potentiator)
CCCN1CCN(CCCNC(=O)Cn2c(-c3cccs3)cc3cc(Cl)ccc32)CC1	D1 ag 35.4
Cc1cc(CN2CCCCC2C(=O)Nc2ccc(Oc3cccnc3)cc2)oc1C (stereo not given)	D1 antagonist -33
Cc1ccc(SC(C)C(=O)Nc2ccc(S(=O)(=O)N3CCOCC3)cc2)cc1 (stereo not given)	D1 ag 46
CN(C)c1ccc(/C=C(/NC(=O)c2ccccc2)C(=O)NCCCn2ccnc2)cc1	D1 ag 34
COC(=O)CSc1nc2c(cnn2-c2ccc(F)cc2)c(=O)[nH]1	D1 antagonist -33!
COc1ccc(Nc2cc(C(=O)NCCCN3CCOCC3)c3ccccc3n2)c(OC)c1	none
COc1ccc(-n2c(SCc3nc(-c4ccc(C)cc4)no3)nnc2-c2ccccc2)cc1	none
Cc1ccc2cc(CN(CC3CCCO3)C(=S)NCc3ccco3)c(=O)[nH]c2c1C (stereo not given)	TRHR enhancer 34
COc1ccc(C2NC(=O)c3c(sc4c3CCN(C)C4)N2)cc1O (stereo not given)	none
Cc1ccc(NC(=O)c2cc(-c3ccccc3)nn2-c2ccccc2)cc1	none
O=C(Nc1nc(-c2ccc(Br)cc2)ns1)c1ccc(F)cc1	none
Cc1cc(C)c2c(=O)c3c(oc2c1)C(=O)N(Cc1ccc(F)cc1)C3c1cccc(O)c1 (stereo not given)	none
COc1ccc(CN2C(=O)c3oc4ccc(F)cc4c(=O)c3C2c2ccc(O)cc2)cc1 (stereo not given)	D1 antagonist -36
COc1ccc(C(CCNCc2ccccc2)c2ccc(F)cc2)cc1 (stereo not given)	none
COc1ccc(OC)c(N(CC(=O)NCc2ccccc2)S(=O)(=O)c2ccccc2)c1	none
CCN(CC)CCCNC(=O)c1cc(Nc2ccc(OC)cc2OC)nc2ccccc12	none
COc1ccc([C@]23Cc4ccccc4C(O2)C2=C(CC(C)(C)CC2=O)O3)cc1	none
COc1ccc(Cn2ccc3nc(C)c(C(=O)N4CCN(c5ccc(OC)cc5)CC4)cc3c2=O)cc1	none
COc1cc(OC)c(Nc2nc3ccccc3c3nncn23)cc1Cl	none
CC(=O)Nc1cc(C(=O)NCc2ccc(F)cc2)ccc1S(=O)(=O)c1ccc(C)cc1	D1 antagonist -67.2
CCOc1ccc(NC(=O)Cn2c(=O)n(Cc3ccccc3)c(=O)c3sc4ccccc4c32)cc1	none
CCN(CC)c1ccc2cc(-c3nc(-c4cc(OC)c(OC)c(OC)c4)no3)c(=O)oc2c1	TRHR ag 122, D1 ag 153
CCOC(=O)c1ccc(CN(Cc2ccc(C)cc2)S(=O)(=O)c2ccc(F)c(C(=O)Nc3ccc(C)c(F)c3)c2)cc1	D1 antagonist -46.4
O=C(COc1ccc(F)cc1)Nc1ccc(-n2cnnn2)cc1	D1 antagonist -36
COc1ccc(/C=N/N=C2\CC3CCC2(C)C3(C)C)cc1O (stereo not given)	none
CC(=O)N1CCC(O)(c2cccc(C(F)(F)F)c2)CC1	none
COc1ccc(C(CCNC(C)c2ccccc2)c2ccc(F)cc2)cc1 (stereo not given)	D1 ag 56
CC(=O)c1ccc(Nc2c3c(nc4ccccc24)CCCC3)cc1	D1 antagonist -42
COc1cc(OC)c(NC(=O)Nc2ccccc2OCc2cc(=O)n3cc(C)ccc3n2)cc1Cl	none
CCc1ccc(C2CC(=O)Nc3c2c(=O)n(C)c2ncnn32)cc1 (stereo not given)	D1 antagonist -39
COc1cccc(-n2cc(C(=O)Oc3cccc(C(F)(F)F)c3)c3ccccc3c2=O)c1	none
COC(CC(=O)NNC(=S)Nc1ccc(Cl)cc1)OC	D1 antagonist -30
O=C(O)c1ccc2c(c1)C(=O)N([C@H](Cc1ccc(O)cc1)C(=O)O)C2=O	none
CCOC(=O)c1cc(C)n(CC2CCC(C(=O)Nc3cccc(C)c3)CC2)c1C (stereo not given)	none
